Structures are written as SMILES. This is part of a sample that, as a whole, favours compounds with a hit. Of some 83,000 tested, about 20% had one in any assay.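 Values shown are percent growth following 48 h exposure of cells in 96-well plates to a single concentration of compound; below 10 was considered active.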 Values without a mark were called inactive. Active and inactive are the calls of the source.

Holding throughout (test): NCI-60 one-dose screen, 48 h (100 = growth as untreated, 0 = no growth, -100 = all killed)
The test system of one experiment is HCT-15 colon. Conditions: 10 µM unless noted.
The subject of the next experiment is HT29 colon. Conditions: 10 µM unless noted.
The next experiment deals with SNB-75 CNS. Conditions: 10 µM unless noted.
For the next experiment, the system named is SNB-19 CNS. To be noted: 10 µM unless noted.
For the next experiment, the system named is U251 CNS. To be noted: 10 µM unless noted.
Another experiment relates to PC-3 prostate. Conditions: 10 µM unless noted.
Another experiment deals with SK-MEL-5 melanoma. To be noted: 10 µM unless noted.
The next experiment relates to UACC-62 melanoma. Conditions: 10 µM unless noted.
In the next experiment the test system is LOX IMVI melanoma. Conditions: 10 µM unless noted.
The next experiment relates to SK-MEL-28 melanoma. Conditions: 10 µM unless noted.
In another experiment the test system is SK-MEL-2 melanoma. Conditions: 10 µM unless noted.
In the next experiment the test system is UO-31 renal. To be noted: 10 µM unless noted.
The next experiment relates to TK-10 renal. To be noted: 10 µM unless noted.
For another experiment, the system named is ACHN renal. Conditions: 10 µM unless noted.
The next experiment has as its system CAKI-1 renal. Conditions: 10 µM unless noted.
The test system of a further experiment is CCRF-CEM leukemia. Conditions: 10 µM.
The test system of another experiment is EKVX NSCLC. To be noted: 10 µM.
For a further experiment, the system named is SN12C renal. Conditions: 10 µM unless noted.
Another experiment has as its system A498 renal. To be noted: 10 µM unless noted.
The subject of another experiment is MOLT-4 leukemia. To be noted: 10 µM unless noted.

Take `CCCCCCN(CCCCCC)CCC(=O)Nc1ccc(S(=O)(=O)c2ccc(NC(=O)CCN(CCCCCC)CCCCCC)cc2)cc1`: the growth in the experiment on HCT-15 colon is 72.9%; with HT29 colon, 29.9%; with SNB-75 CNS, 71.3%; in the experiment with SNB-19 CNS it was 88%; in the experiment with U251 CNS it was 88.4%; with PC-3 prostate, 76.6%. In addition, the growth with SK-MEL-5 melanoma is 90%; in the experiment with UACC-62 melanoma it was 91.3%; in the experiment on LOX IMVI melanoma it was 76.5%; in the experiment on SK-MEL-28 melanoma, 91.9%; with SK-MEL-2 melanoma, 122%; with UO-31 renal it was 52.3%. The growth is 109% in the experiment on TK-10 renal, 88.3% in the experiment on ACHN renal, 86.6% with CAKI-1 renal and 51.3% with CCRF-CEM leukemia.

Regarding `Cc1[nH]n(C(=S)Nc2nc3cc(Cl)c(F)cc3s2)c(=O)c1N=Nc1ccc(F)c(Cl)c1`, the growth is 101% with HCT-15 colon; 112% with HT29 colon; 86% in the experiment with SNB-75 CNS; 89.7% in the experiment on SNB-19 CNS; 95.9% with U251 CNS; 98.1% in the experiment on PC-3 prostate. Moreover, the growth with SK-MEL-5 melanoma was 93.1%; in the experiment on UACC-62 melanoma, 92.8%; in the experiment with LOX IMVI melanoma, 99%; in the experiment on SK-MEL-28 melanoma it was 106%; with EKVX NSCLC, 80.1%; with SN12C renal, 100%. Also, the growth in the experiment on UO-31 renal is 93%; with TK-10 renal, 129%; in the experiment on ACHN renal, 104%; in the experiment with A498 renal, 65.8%; in the experiment with CCRF-CEM leukemia, 19.3%.

For the compound `O=C(OCC1CC2(Cl)C(Cl)=C(Cl)C1(Cl)C2(Cl)Cl)C1C(C(=O)OCC2CC3(Cl)C(Cl)=C(Cl)C2(Cl)C3(Cl)Cl)C2(Cl)C(Cl)=C(Cl)C1(Cl)C2(Cl)Cl` (stereo not drawn), the growth in the experiment on HCT-15 colon was 99.9%; in the experiment with HT29 colon, 99.6%; in the experiment on SNB-75 CNS, 97.8%; in the experiment on SNB-19 CNS it was 106%; in the experiment with U251 CNS it was 99.2%; in the experiment on PC-3 prostate, 105%. Besides, the growth in the experiment with SK-MEL-5 melanoma was 104%; with UACC-62 melanoma, 107%; with LOX IMVI melanoma, 122%; with SK-MEL-28 melanoma it was 112%; in the experiment with SK-MEL-2 melanoma, 111%; in the experiment on UO-31 renal, 91.8%. In addition, the growth was 105% in the experiment on TK-10 renal; 95.6% with ACHN renal; 90.8% in the experiment with CAKI-1 renal; 117% in the experiment on A498 renal; 85% in the experiment with MOLT-4 leukemia.

`C/C=C/C/C=C/[C@H](C)C[C@H](O)[C@@H]1C[C@@H]2O[C@H]2/C=C/[C@H](O)[C@@H](O)/C=C/C[C@H](C)CC(=O)O1`: the growth was 66.1% with HCT-15 colon; 68.4% in the experiment with HT29 colon; 90.9% with SNB-75 CNS; 97.4% in the experiment on SNB-19 CNS; 87.4% in the experiment with U251 CNS; 115% with PC-3 prostate. Besides, the growth with SK-MEL-5 melanoma was 72.9%; with UACC-62 melanoma, 71.3%; in the experiment with LOX IMVI melanoma, 88.3%; in the experiment with SK-MEL-28 melanoma it was 101%; in the experiment on EKVX NSCLC, 121%; in the experiment with SN12C renal it was 79.1%. In addition, the growth was 56.9% with UO-31 renal; 42.8% in the experiment with TK-10 renal; 77.5% in the experiment on ACHN renal; 115% in the experiment with A498 renal; 51.3% with CCRF-CEM leukemia; 81.5% in the experiment with MOLT-4 leukemia.

Regarding `O=C(Nc1ccc(-n2cc(-c3ccncc3)c(-c3ccc(Cl)c(O)c3)n2)cc1)c1ccc(Cl)c(C(F)(F)F)c1`, the growth was -28% (active) with HCT-15 colon; -86.3% (active) in the experiment on HT29 colon; -48.6% (active) in the experiment with SNB-75 CNS; 32.5% with SNB-19 CNS; -49.1% (active) in the experiment with U251 CNS; -19.9% (active) with PC-3 prostate. For the same compound, the growth in the experiment on SK-MEL-5 melanoma was -97.5% (active); in the experiment with UACC-62 melanoma, -3.14% (active); with LOX IMVI melanoma it was -5.19% (active); in the experiment on SK-MEL-28 melanoma, -38.3% (active); with EKVX NSCLC it was 35.2%; with SN12C renal it was 66.6%. The growth is -37.3% (active) in the experiment with UO-31 renal; -19.8% (active) with TK-10 renal; -24.3% (active) in the experiment with ACHN renal; -33.5% (active) with CAKI-1 renal; 71.8% in the experiment on A498 renal; 3.34% (active) in the experiment on CCRF-CEM leukemia. Also, in the experiment on MOLT-4 leukemia, the growth was -1.8% (active).

Turning to `O=S(=O)(O)CCI`, the growth in the experiment on HCT-15 colon was 108%; with HT29 colon, 116%; in the experiment on SNB-75 CNS it was 98%; in the experiment on SNB-19 CNS, 102%; with U251 CNS it was 110%; in the experiment on PC-3 prostate, 95.7%. Moreover, the growth in the experiment with SK-MEL-5 melanoma is 91.2%; with UACC-62 melanoma, 101%; in the experiment on LOX IMVI melanoma, 97.8%; with SK-MEL-28 melanoma, 113%; in the experiment with EKVX NSCLC it was 119%; in the experiment with SN12C renal, 105%. The growth in the experiment on UO-31 renal is 95.4%; in the experiment with TK-10 renal, 95.7%; in the experiment with ACHN renal it was 112%; in the experiment on CAKI-1 renal it was 107%; in the experiment on A498 renal, 90.7%; in the experiment on CCRF-CEM leukemia it was 106%. Moreover, the growth in the experiment with MOLT-4 leukemia was 120%.

In the case of `NC(=O)c1c(Nc2ccccc2)nn2cc(-c3nc4ccccc4s3)c(N)nc12`, the growth in the experiment with HCT-15 colon is 101%; with HT29 colon, 103%; in the experiment with SNB-75 CNS, 88.9%; in the experiment on SNB-19 CNS, 92.7%; in the experiment on U251 CNS it was 101%; with PC-3 prostate, 91.4%. Further, the growth in the experiment on SK-MEL-5 melanoma is 97.3%; with UACC-62 melanoma, 97.3%; with LOX IMVI melanoma it was 94%; with SK-MEL-28 melanoma, 113%; with EKVX NSCLC, 89.5%; with SN12C renal, 95.5%. For the same compound, the growth with UO-31 renal was 81.3%; in the experiment on TK-10 renal, 124%; in the experiment on ACHN renal, 96.3%; in the experiment on CAKI-1 renal, 86.2%; in the experiment on A498 renal it was 92.5%; in the experiment on CCRF-CEM leukemia it was 99.2%. The growth in the experiment with MOLT-4 leukemia was 93.3%.

Take `COc1ccc(C(=O)NCCNc2nccc(-c3c(-c4ccc(F)cc4)nc4sccn34)n2)cc1`: the growth was 36.6% with HCT-15 colon; 14.6% in the experiment with HT29 colon; 50.9% in the experiment with SNB-75 CNS; 61.9% with SNB-19 CNS; 55.4% in the experiment with U251 CNS; 49.5% in the experiment with PC-3 prostate. Also, the growth was 38.1% in the experiment on SK-MEL-5 melanoma; 47.4% with UACC-62 melanoma; 43.3% in the experiment with LOX IMVI melanoma; 76.7% in the experiment on SK-MEL-28 melanoma; 66.8% in the experiment with EKVX NSCLC; 70% with SN12C renal. In addition, the growth is 34.3% in the experiment on UO-31 renal; 29.1% in the experiment on TK-10 renal; 29.2% in the experiment on ACHN renal; 43.6% in the experiment with CAKI-1 renal; 56.1% in the experiment on A498 renal; 48.1% in the experiment on CCRF-CEM leukemia.

The record behind these values is PubChem BioAssay (NCI).
